According to PubChem BioAssay (EPA / NIEHS):
Values joined by “and” are separate entries in the source; they are usually repeats but may differ in a detail not shown here. Equal values may be shown once. Active and inactive are the calls of the source. Rule for the calls: active = hit-call score of the fitted dose curve at least 0.9, where 1 is the maximum; inactive = score below 0.9.

read-out: KRT18 (gene 3875); assay: BSK_BF4T_Keratin818: BioMAP Diversity Plus: BF4T Assay for Keratin 818 Biomarker Activity (AID 2284266); details: primary human bronchial epithelial cells with fibroblasts
Procedure: BSK_BF4T is a cell-based, multiplexed-readout assay that uses bronchial epithelial cells and dermal fibroblasts, a human vascular primary cell, with measurements taken at 24 hours after chemical dosing in a microplate: 96-well plate.BSK_BF4T_Keratin818 is an assay component measured in the BSK_BF4T assay. It measures Keratin 8/18 antibody related to regulation of gene expression using ELISA technology.Data from the assay component BSK_BF4T_Keratin818 was analyzed at the endpoint, BSK_BF4T_Keratin818, in the positive analysis fitting direction relative to DMSO as the negative control and baseline of activity. Using a type of binding reporter, gain or loss-of-signal activity can be used to understand protein changes. To generalize the intended target to other relatable targets, this assay endpoint is annotated to the 'cell adhesion molecules' intended target family, where the subfamily is 'keratin'.
The levels of cell surface (or secreted, indicated by the prefix "s") biomarker endpoints were measured by ELISA. Overt cytotoxicity to cells in confluent adherent cultures (all systems other than the BT system) was assessed by measuring total protein levels using sulforhodamine B (SRB) staining in parallel cultures at the time of biomarker measurements, indicated as SRB endpoints. For proliferation assays for adherent cell types, individual cell types are cultured at sub-confluence and relative cell numbers quantified by SRB staining at time points optimized for each system (48 h: 3C and CASM3C systems; 72 h: BT and HDF3CGF systems; 96 h: SAg system). SRB was performed by staining cells with 0.1% SRB after fixation with 10% TCA and reading wells at 560 nm.Viability and proliferation of PBMC (T cells) was quantified by Alamar Blue reduction for the SAg and BT systems. For PBMC viability (referred to as PBMC Cytotoxicity within the assay endpoint names), cells were plated (75,000/well in a 96-well plate) and then chemical samples added for 1 h before addition of activators, SEB and TSST-1 (20 ng/mL final concentration each). Cells were incubated for 90 h. Then, Alamar Blue (20 uL/well) (Invitrogen, Cat DAL1100) was added for 6 h, and the plates were read with a fluorescence microplate reader at 546/580 nm (excitation/emission). For PBMC proliferation, cells were plated and activated as above but incubated for only 16 h prior to addition of Alamar Blue. Plates were read after 6 h.

Question: With `O=C(O)C(F)(F)C(F)(F)F` as the compound, how does the outcome read?
Answer: Its outcome is “inactive”.

Question: `O=C(O)C(F)(F)C(F)(F)C(F)(F)C(F)(F)F` was tested. Which outcome did it give?
Answer: Its outcome is “inactive”.

Question: For `O=C(O)C=C(C(F)(F)F)C(F)(F)F`, which outcome is on record?
Answer: Its outcome is “inactive”.

Question: How did the outcome turn out when `Cc1ccc(S(=O)(=O)OCC(F)(F)C(F)(F)C(F)(F)C(F)(F)C(F)(F)C(F)F)cc1` was run?
Answer: The outcome was “inactive”.

Question: How did the outcome turn out when `C=CC(F)(F)C(F)(F)C(F)(F)C(F)(F)C(F)(F)C(F)(F)C(F)(F)C(F)(F)F` was run?
Answer: The outcome was “inactive”.

Question: For `FC(F)(F)C(F)(F)CNCC(F)(F)C(F)(F)F`, which outcome is on record?
Answer: Its outcome is “inactive”.

Question: Which AC50 does the source give for `O=C(O)C(F)(F)C(F)(F)C(F)(F)C(F)(F)C(F)(F)C(F)(F)C(F)(F)C(F)(F)C(F)(F)C(F)F` here?
Answer: Its AC50 is 22.7 µM (active) and 30 µM (active).

Question: For `FC(F)(F)C(F)(F)C(F)(F)C(F)(F)CCI`, which outcome is on record?
Answer: The outcome was “inactive”.

Question: Which outcome does the source give for `O=C(O)C(F)(F)C(F)(F)C(F)(F)C(F)(F)C(F)(F)C(F)(F)C(F)(F)C(F)(F)C(F)(F)C(F)(F)C(F)(F)C(F)(F)F` here?
Answer: Its outcome is “inactive”.

Question: `C=C(C)C(=O)OCC(F)(F)C(F)(F)C(F)(F)F` was tested. Which outcome did it give?
Answer: Its outcome is “inactive”.

Question: Which outcome does the source give for `FC1CC(F)(F)C(F)(F)C1(F)F` (stereo not given) here?
Answer: The outcome was “inactive”.

Question: For `OCC(F)(F)C(F)(F)C(F)(F)C(F)F`, which outcome is on record?
Answer: Its outcome is “inactive”.

Question: `FC(F)(F)C(F)(F)C(F)(F)C(F)(F)C(F)(F)C(F)(F)C(F)(F)Br` was tested. Which outcome did it give?
Answer: The outcome was “inactive”.

Question: For `FC(F)(F)C(F)(F)C(F)(F)N(C(F)(F)C(F)(F)C(F)(F)F)C(F)(F)C(F)(F)C(F)(F)F`, which outcome is on record?
Answer: The outcome was “inactive”.

Question: With `FC(F)(F)C(F)(F)C(F)(F)CI` as the compound, how does the outcome read?
Answer: The outcome was “inactive”.

Question: With `FC(F)(F)C(F)(F)C(F)(F)C(F)(F)C(F)(F)C(F)(F)C(F)(F)I` as the compound, how does the outcome read?
Answer: The outcome was “inactive”.

Question: Which outcome does the source give for `OCC(F)(F)C(F)(F)C(F)(F)F` here?
Answer: Its outcome is “inactive”.

Question: How did the outcome turn out when `FC(F)(F)C(F)(F)C(F)(F)C(F)(F)C(F)(F)C(F)(F)CCS` was run?
Answer: The outcome was “inactive”.

Question: Which AC50 does the source give for `FC(F)(I)C(F)(F)C(F)(F)C(F)(F)I` here?
Answer: The AC50 was 46.6 µM (active) and 47.8 µM (active) and 47.4 µM (active).

Question: For `O=S(=O)(OCC(F)F)C(F)(F)F`, which outcome is on record?
Answer: Its outcome is “inactive”.

Question: `O=C(O)C(F)(F)C(F)(F)OC(F)(F)F` was tested. Which outcome did it give?
Answer: The outcome was “inactive”.

Question: Which outcome does the source give for `OCC(F)(F)C(F)(F)C(F)(F)C(F)(F)C(F)(F)C(F)F` here?
Answer: Its outcome is “inactive”.

Question: With `N=C(N)C(F)(F)C(F)(F)C(F)(F)C(F)(F)C(F)(F)C(F)(F)C(F)(F)F` as the compound, how does the outcome read?
Answer: The outcome was “inactive”.

Question: How did the outcome turn out when `O=S(=O)(OCCOC(F)(F)F)C(F)(F)F` was run?
Answer: The outcome was “inactive”.

Question: With `C=CC(F)(F)C(F)(F)C(F)(F)C(F)(F)C(F)(F)C(F)(F)C(F)(F)C(F)(F)C=C` as the compound, how does the outcome read?
Answer: Its outcome is “inactive”.

Question: Which outcome does the source give for `O=C(CC(=O)C(F)(F)C(F)(F)F)C(F)(F)F` here?
Answer: Its outcome is “inactive”.

Question: How did the outcome turn out when `CCCCCCCCC(F)(F)C(F)(F)C(F)(F)C(F)(F)C(F)(F)C(F)(F)F` was run?
Answer: The outcome was “inactive”.

Question: How did the AC50 turn out when `O=C(Cl)C(F)(F)C(F)(F)C(F)(F)C(F)(F)C(F)(F)C(F)(F)C(F)(F)C(F)(F)F` was run?
Answer: The AC50 was 44.5 µM (active) and 46.1 µM (active) and 44.3 µM (active).

Question: How did the outcome turn out when `NC(=O)C(F)(F)C(F)(F)C(F)(F)C(F)(F)F` was run?
Answer: The outcome was “inactive”.

Question: Which outcome does the source give for `FC(F)(F)C(F)(F)C(F)(F)C(F)(F)C(F)(F)C(F)(F)C(F)(F)C(F)(F)CCS` here?
Answer: The outcome was “inactive”.

Question: Which outcome does the source give for `FC(F)(F)C(F)(F)C(F)(F)C(F)(F)C(F)(F)C(F)(F)CC1CO1` (stereo not given) here?
Answer: The outcome was “inactive”.

Question: Which outcome does the source give for `FC(F)(F)C(F)(F)C(F)(F)C(F)(F)C(F)(F)CCI` here?
Answer: Its outcome is “inactive”.

Question: For `CCO[Si](CCC(F)(F)C(F)(F)C(F)(F)C(F)(F)C(F)(F)C(F)(F)F)(OCC)OCC`, which outcome is on record?
Answer: The outcome was “inactive”.

Question: Which outcome does the source give for `OCCCC(F)(F)C(F)(F)C(F)(F)F` here?
Answer: Its outcome is “inactive”.

Question: Which outcome does the source give for `C=C(C)C(=O)OCC(F)(F)C(F)(F)C(F)(F)C(F)(F)C(F)(F)C(F)(F)C(F)(F)F` here?
Answer: The outcome was “inactive”.

Question: For `C=CC(=O)OCC(F)(F)C(F)(F)C(F)(F)C(F)(F)COC(=O)C=C`, which outcome is on record?
Answer: Its outcome is “inactive”.

Question: Which AC50 does the source give for `O=C(O)C(F)(F)C(F)(F)C(F)(F)C(F)(F)C(F)(F)C(F)(F)C(F)(F)C(F)(F)Cl` here?
Answer: Its AC50 is 45 µM (active) and 49.7 µM (active).

Question: Which outcome does the source give for `O=C(O)C(F)(F)C(F)(F)C(F)F` here?
Answer: The outcome was “inactive”.

Question: With `O=C(O)C(F)(OC(F)(F)C(F)(OC(F)(F)C(F)(F)C(F)(F)F)C(F)(F)F)C(F)(F)F` (stereo not given) as the compound, how does the outcome read?
Answer: The outcome was “inactive”.

Question: With `OCCCC(F)(F)C(F)(F)C(F)(F)C(F)(F)C(F)(F)C(F)(F)C(F)(F)F` as the compound, how does the AC50 read?
Answer: Its AC50 is 23.7 µM (active) and 47.1 µM (active).
